Consider 33 molecules from PubChem BioAssay AID504608 (National Center for Advancing Translational Sciences (NCATS), 2011).

Where “and” joins values, the source holds several entries; their conditions need not be identical. Identical values can stand only once. Calls of active or inactive are those of the source. The call rests on the fitted dose curve; in most records, active means well fitted inhibition curve with a large enough effect; inconclusive means small, poorly fitted or top-dose-only effect; inactive means flat fitted curve, though single readings scatter.

The nature of this assay: Quantitative high throughput screen for delayed death inhibitors of the malarial parasite plastid, 48 hour incubation. The settings on record: P. falciparum in erythrocytes, luciferase growth. An excerpt:
NIH Molecular Libraries Probe Production Network [MLPCN] NIH Chemical Genomics Center [NCGC] MLPCN Grant: R21 NS059500 Assay Provider: David Fidock and Eric Ekland, Columbia University The goal of this screen is to discover new antimalarial compounds that act by inhibiting the development of the apicoplast in the malarial parasite Plasmodium falciparum. The biochemical processes that make this organelle essential for erythrocytic stage parasites are not well understood. However, antibiotics, such as azithromycin and tetracycline, which target the apicoplast translational machinery, have a potent antimalarial effect. […] We have developed a cell-based assay that measures parasite growth based on the expression of an integrated copy of a firefly luciferase reporter. To detect small molecules that cause this 'delayed death' phenotype, erythrocytes infected with the luciferase-expressing parasites were incubated with compounds for either one or two generations, corresponding to 48 and 96 hours, respectively. Compounds that inhibit parasite growth in the second generation, but not the first, should be enriched in antimalarials that target the apicoplast. Growth inhibition is detected by a decrease in luciferase activity
Four microliters of culture medium (RPMI 1640 with 0.5% w/v Albumax (GIBCO), 24 mM sodium bicarbonate and 10 ug/mL gentamycin) were dispensed by a Multi-drop Combi into white solid 1536-well plates (Grenier) and 23 nL compound was added by a pin tool. Four microliters of infected erythrocytes (2% hematocrit, 0.1% parasitemia final concentration) in culture medium were dispensed and the plates incubated for 48 hours at 37 C in 5% CO2. Two microliters of luciferase detection reagent was added and luminescence was detected by a ViewLux (PerkinElmer) reader
On to `C[C@@H]1CN([C@@H](C)CO)C(=O)c2cc(NC(=O)Nc3ccccc3)ccc2O[C@@H](C)CCCCO[C@H]1CN(C)S(=O)(=O)c1cccnc1`, for which the Potency was 2830 nM (active).
The same measure for `Cc1noc(C)c1NC(=O)Nc1ccc2c(c1)C(=O)N(C(C)C)C[C@@H](C)[C@H](CN(C)S(=O)(=O)c1ccc(F)cc1)OCCCC[C@H](C)O2`: 63.4 nM (active) and 1.59 µM (active); for `C[C@@H]1CN([C@@H](C)CO)C(=O)c2cc(NC(=O)Nc3ccccc3)ccc2O[C@@H](C)C/C=C/CO[C@H]1CN(C)S(=O)(=O)c1ccc(F)cc1`: 142 nM (active); for `C=CCOC(=O)N(C)C[C@H]1OCCCC[C@H](C)Oc2ccc(NC(=O)Nc3ccccc3)cc2C(=O)N([C@@H](C)CO[Si](C)(C)C(C)(C)C)C[C@H]1C`: 283 nM (active).
With `C[C@@H]1CN([C@@H](C)CN=[N+]=[N-])C(=O)c2cc(NC(=O)Nc3ccccc3)ccc2O[C@@H](C)CCCCO[C@H]1CN(C)S(=O)(=O)c1ccc(F)cc1`, the Potency was 3.6 nM (active).
As for `COCOC[C@H](C)N1C[C@@H](C)[C@H](CN(C)S(=O)(=O)c2ccc(F)cc2)OCCCC[C@H](C)Oc2ccc(NC(=O)Nc3ccccc3)cc2C1=O`, the Potency was 10 nM (active).
As for `C[C@@H]1CN(CCO[Si](C)(C)C(C)(C)C)C(=O)c2cc(NC(=O)Nc3ccccc3)ccc2O[C@@H](C)CCCCO[C@H]1CN(C)S(=O)(=O)c1ccc(F)cc1`, the Potency was 56.5 nM (active).
The same measure for `COc1ccc(COCCN2C[C@@H](C)[C@H](CN(C)S(=O)(=O)c3ccc(F)cc3)OCCCC[C@H](C)Oc3ccc(NC(=O)Nc4ccccc4)cc3C2=O)cc1`: 100 nM (active); for `COc1ccc(COC[C@H](C)N2C[C@@H](C)[C@H](CN(C)Cc3ccc(OC)cc3)OCCCC[C@H](C)Oc3ccc(NC(=O)Nc4ccccc4)cc3C2=O)cc1`: 565 nM (active).
Consider `C[C@@H]1CN([C@@H](C)CO)C(=O)c2cc(NC(=O)Nc3ccccc3)ccc2O[C@@H](C)CCCCO[C@H]1CN(C)S(=O)(=O)c1ccccc1F`, for which the Potency was 634 nM (active).
The same measure for `C[C@@H]1CN([C@@H](C)COC(C)(C)C)C(=O)c2cc(NC(=O)Nc3ccccc3)ccc2O[C@@H](C)CCCCO[C@H]1CN(C)S(=O)(=O)c1ccc(F)cc1`: 1.3 nM (active); for `C[C@@H]1CN([C@H](C)CO[Si](C)(C)C(C)(C)C)C(=O)c2cc(NC(=O)Nc3ccccc3)ccc2O[C@@H](C)CCCCO[C@H]1CN(C)S(=O)(=O)c1ccc(F)cc1`: 225 nM (active).
The same measure for `C=CCOC(=O)N(C)C[C@@H]1OCCCC[C@H](C)Oc2ccc(NC(=O)Nc3ccccc3)cc2C(=O)N([C@@H](C)CO)C[C@H]1C`: 356 nM (active).
The same measure for `COCCOCOC[C@H](C)N1C[C@@H](C)[C@H](CN(C)S(=O)(=O)c2ccc(F)cc2)OCCCC[C@H](C)Oc2ccc(NC(=O)Nc3ccccc3)cc2C1=O`: 11.3 nM (active); for `C=CCOC(=O)N(C)C[C@@H]1OCCCC[C@H](C)Oc2ccc(NC(=O)Nc3ccccc3)cc2C(=O)N([C@H](C)COC(=O)c2ccccc2)C[C@H]1C`: 504 nM (active); for `C[C@@H]1CN([C@@H](C)CO)C(=O)c2cc(Nc3nc4ccccc4o3)ccc2O[C@@H](C)CCCCO[C@H]1CN(C)S(=O)(=O)c1ccc(F)cc1`: 1590 nM (active).
With `C[C@@H]1CN([C@@H](C)COC(=O)C(C)(C)C)C(=O)c2cc(NC(=O)Nc3ccccc3)ccc2O[C@@H](C)CCCCO[C@H]1CN(C)S(=O)(=O)c1ccc(F)cc1`, the Potency is 11.3 nM (active).
Consider `CC(C)NC(=O)Nc1ccc2c(c1)C(=O)N([C@@H](C)CO)C[C@@H](C)[C@H](CN(C)S(=O)(=O)c1ccc(F)cc1)OCCCC[C@H](C)O2`, for which the Potency is 634 nM (active).
Consider `C[C@@H]1CN([C@@H](C)CO)C(=O)c2cc(NC(=O)Nc3ccccc3)ccc2O[C@@H](C)C/C=C\CO[C@H]1CN(C)S(=O)(=O)c1ccc(F)cc1`, for which the Potency is 356 nM (active).
Take `C[C@@H]1CN(C)C(=O)c2cc(NC(=O)Nc3ccccc3)ccc2O[C@@H](C)CCCCO[C@@H]1CN(C)S(=O)(=O)c1ccc(F)cc1`: the Potency was 1260 nM (active).
The same measure for `Cc1noc(C)c1NC(=O)Nc1ccc2c(c1)C(=O)N([C@@H](C)CO)C[C@@H](C)[C@H](CN(C)S(=O)(=O)c1ccc(F)cc1)OCCCC[C@H](C)O2`: 126 nM (active); for `C[C@@H]1CN([C@@H](C)CO)C(=O)c2cc(NC(=O)Nc3ccccc3)ccc2O[C@@H](C)CCCCO[C@H]1CN(C)C(=O)OC(C)(C)C`: 565 nM (active).
The same measure for `CC(C)N1C[C@@H](C)[C@H](CN(C)S(=O)(=O)c2ccc(F)cc2)OCCCC[C@H](C)Oc2ccc(NC(=O)Nc3ccccc3)cc2C1=O`: 17.9 nM (active); for `C[C@@H]1CN([C@@H](C)COC(=O)c2ccccc2)C(=O)c2cc(NC(=O)Nc3ccccc3)ccc2O[C@@H](C)CCCCO[C@H]1CN(C)S(=O)(=O)c1ccc(F)cc1`: 63.4 nM (active); for `C[C@@H]1CN([C@@H](C)COC(=O)c2ccccc2)C(=O)c2cc(NC(=O)Nc3ccccc3)ccc2O[C@@H](C)CCCCO[C@H]1CN(C)C(=O)OC(C)(C)C`: 400 nM (active).
The same measure for `C[C@@H]1CN([C@@H](C)CO)C(=O)c2cc(NC(=O)Nc3ccccc3)ccc2O[C@@H](C)CCCCO[C@H]1CN(C)S(=O)(=O)c1ccc(C(F)(F)F)cc1`: 896 nM (active).
On to `C[C@@H]1CN([C@@H](C)CO)C(=O)c2cc(NC(=O)Nc3ccccc3)ccc2O[C@@H](C)CCCCO[C@H]1CN(C)S(=O)(=O)c1cccc(F)c1`, for which the Potency was 10 nM (active).
The same measure for `C[C@@H]1CCCCO[C@@H](CN(C)Cc2ccc(F)cc2)[C@H](C)CN([C@@H](C)CO)C(=O)c2cc(NC(=O)Nc3ccccc3)ccc2O1`: 4000 nM (active); for `C[C@@H]1CN([C@@H](C)CO)C(=O)c2cc(NC(=O)Nc3ccccc3)ccc2O[C@@H](C)CCCCO[C@H]1CN(C)Cc1ccc(C(F)(F)F)cc1`: 1000 nM (active); for `C[C@@H]1CN([C@@H](C)CO[Si](C)(C)C(C)(C)C)C(=O)c2cc(NC(=O)Nc3ccccc3)ccc2O[C@@H](C)CCCCO[C@H]1CN(C)S(=O)(=O)c1ccc(F)cc1`: 1.1 nM (active).
The same measure for `C[C@@H]1CN(CCO)C(=O)c2cc(NC(=O)Nc3ccccc3)ccc2O[C@@H](C)CCCCO[C@H]1CN(C)S(=O)(=O)c1ccc(F)cc1`: 179 nM (active); for `C[C@@H]1CCCCO[C@H](CN(C)C(=O)Nc2ccc(F)cc2)[C@H](C)CN([C@@H](C)CO)C(=O)c2cc(NS(=O)(=O)c3ccccc3)ccc2O1`: 356 nM (active).
The same measure for `C[C@@H]1CN([C@@H](C)CO)C(=O)c2cc(N)ccc2O[C@@H](C)CCCCO[C@H]1CN(C)S(=O)(=O)c1ccc(F)cc1`: 159 nM (active).
